Source: PubChem BioAssay (NCI)
The panel holds about 83,000 compounds, 20% with a hit somewhere; the sample as a whole holds those more often.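 Negative percent growth values reflect cell death: -40 means 40% of the cells present at the start died, and -100 means all died.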 Unmarked numbers belong to inactive results. Activity calls are given as the source filed them. The calls were made as follows: active = growth percent below 10; inactive = the rest.

Columns and labels:
Experiment in all cases: NCI-60 one-dose screen, 48 h (100 = growth as untreated, 0 = no growth, -100 = all killed)
Settings in all cases: 10 µM unless noted
[1] = tested on: SR leukemia
[2] = tested on: RPMI-8226 leukemia
[3] = tested on: OVCAR-8 ovarian
[4] = tested on: OVCAR-5 ovarian
[5] = tested on: OVCAR-4 ovarian
[6] = tested on: SK-OV-3 ovarian
[7] = tested on: IGROV1 ovarian
[8] = tested on: OVCAR-3 ovarian
[9] = tested on: HS 578T breast
[10] = tested on: NCI/ADR-RES ovarian

Row | SMILES | growth [1] | growth [2] | growth [3] | growth [4] | growth [5] | growth [6] | growth [7] | growth [8] | growth [9] | growth [10]
1 | COc1c2c(cc3c1C(CCc1ccccc1)N(C)CC3)OCO2 (stereo unspecified) | -9.93% (active) | -15.5% (active) | 16.9% | 16.2% | 29.2% | -6.7% (active) | -4.07% (active) | 3.16% (active) | 11% | 1.62% (active)
2 | NCCCCn1c(SCCc2c[nH]c3ccccc23)nnc1-c1ccc2ccccc2n1 | -19.7% (active) | -50.3% (active) | -9.11% (active) | 26% | -11.1% (active) | 22.3% | 3.95% (active) | 10.4% | -25.4% (active) | 62.3%
3 | O=C(N/N=C/c1ccc(-c2cccc([N+](=O)[O-])c2)s1)c1[nH]c2ccc(Br)cc2c1-c1ccccc1 | 69.9% | 89.2% | 95.9% | 106% | 82.1% | 93.4% | 102% | 62.1% | 82.4% | 105%
4 | CC1=C(C(=O)Nc2ccccc2)C(c2ccc3ccccc3c2)n2c(nc3ccccc32)N1 (stereo unspecified) | 38.4% | 40.8% | 6.23% (active) | 97.9% | -35.4% (active) | 107% | – | -21.9% (active) | 40.3% | 41.4%
5 | CN(C)c1nc(NCCNS(=O)(=O)c2ccc(C(=O)/C=C/c3ccc(F)cc3)cc2)nc(N2CCOCC2)n1 | -25.7% (active) | -28.4% (active) | 42.3% | 96% | 64.5% | 82.5% | -44.9% (active) | 64.1% | 73.5% | 49.3%
6 | Fc1ccc(Nc2nnc(-c3c[nH]c4ccccc34)o2)cc1 | 70.4% | 24.7% | 85.5% | 105% | 81.1% | 83.6% | 50.8% | 107% | 82% | 74.6%
7 | COc1cc2cc(C(=O)N3C[C@@H](CCl)c4c3cc(OC(=O)N(C)CCSSCCN3CCOCC3)c3ccccc43)[nH]c2c(OC)c1OC | -23.5% (active) | -11.5% (active) | -41.4% (active) | -42.8% (active) | -36.7% (active) | -30% (active) | – | -1.85% (active) | -15.2% (active) | -33.4% (active)
8 | O=C1N/C(=N\c2nccs2)S/C1=C\c1ccc([N+](=O)[O-])cc1 | 25.5% | 6.29% (active) | 14.3% | 32.8% | 12.4% | 52.7% | 23.6% | 12.7% | 20.8% | 8.78% (active)
9 | O=C1Nc2cc(-c3ccc(NS(=O)(=O)c4ccc(-c5ccccc5)cc4)cc3)ccc2/C1=C/c1ccc[nH]1 | -33.1% (active) | 21.3% | 52.2% | 61.7% | 21.3% | 98.2% | 73% | -19.4% (active) | 59.4% | 62.9%
10 | COc1ccc(Nc2nnc(-c3c[nH]c4ccccc34)o2)cc1 | 70.5% | 32.5% | 86.2% | 103% | 85.3% | 74.2% | – | 94.4% | 81.2% | 73.8%
11 | COc1nc(N)ncc1-c1ccc2ncnc(N3CCc4cc(F)c(Cl)cc43)c2c1 | -11.2% (active) | 14% | -24.1% (active) | -2.67% (active) | -84.5% (active) | -36.6% (active) | -45.3% (active) | -24.7% (active) | 7.35% (active) | 18.9%
12 | Cc1ccc(C2CC(c3ccc(NC(=O)Nc4ccccc4)cc3)=NN2c2ccc(S(C)(=O)=O)cc2)cc1 (stereo unspecified) | 15.5% | -0.47% (active) | 7.91% (active) | -51.3% (active) | 17.6% | 26.8% | -28.1% (active) | -2.63% (active) | 21.3% | -35.3% (active)
13 | O=C(Nc1nc2ccccc2s1)Nc1ccccc1Cl | 111% | 91.9% | 48.5% | 89.6% | 34.2% | 49.2% | 79.4% | 111% | 22.7% | 76%
14 | O=C(Nc1ccc(-c2ccc3c(c2)NC(=O)/C3=C\c2ccc[nH]2)cc1)Nc1ccc(Cl)c(Cl)c1 | 16% | 41.1% | 55.6% | 67.9% | 37.6% | 94.7% | – | 12.9% | 45.9% | 51.4%
15 | CN1C(=O)/C(=C/c2ccco2)S/C1=N/c1nccs1 | 89.5% | 115% | 104% | 110% | 97.8% | 106% | 106% | 114% | 111% | 101%
16 | COc1ccc(C2=Nc3c(N)nc(N)nc3NC(c3ccc(Oc4nc(Nc5ccc(F)cc5)nc(N(C)C)n4)c(OC)c3)C2)cc1 (stereo unspecified) | -29.4% (active) | 36.2% | 81.7% | 108% | 48.4% | 93.2% | 63.5% | 82.5% | 37.6% | 62.7%
17 | Cc1oc(-c2ccccc2)nc1CN[C@@H]1C[C@@H]2C[C@H]([C@H]1C)C2(C)C | -6.32% (active) | -3.45% (active) | 82.6% | 30.7% | 74.5% | 73.5% | – | 84.4% | 69.2% | -38.1% (active)
18 | O=C(CSc1nnc(-c2ccc(-c3nc4ccc(Cl)cc4[nH]3)cc2)o1)Nc1ccc(Br)cc1 | 17.1% | 8.9% (active) | -31.8% (active) | 47.5% | 16% | 73% | 53.4% | 9.66% (active) | -0.329% (active) | 15%
19 | COc1ccc(NC2=C(I)C(=O)C(C)=C(C)C2=O)cc1 | 12.3% | 2.98% (active) | -19.2% (active) | 53.9% | -84.6% (active) | 91.8% | – | -17.1% (active) | 85.6% | -20% (active)
20 | N#Cc1ccc(C(=O)NNC(=O)CSc2nc3sc4c(c3c(=O)n2-c2ccc(Cl)cc2)CCCC4)cc1 | 47.6% | 54.6% | 34.4% | 31.9% | 73.8% | 72.7% | – | 91.8% | 59.4% | 67.3%
21 | N#C/C(=C/c1ccc(Cl)cc1)c1nnc(NC(=O)c2ccc(-n3c(=O)[nH]c4ccccc4c3=O)cc2)s1 | 62.7% | 70.4% | 46% | – | 75.3% | 85% | 80.9% | 84.6% | 34.1% | 81.5%
22 | COc1cc(/C=N/NC(=O)c2ccc(OCc3nc4ccc(Cl)cc4[nH]3)cc2)cc(OC)c1OC | 33% | 2.76% (active) | 34.5% | 76.3% | 67.1% | 97.7% | – | 55.7% | 58.3% | 80.6%
23 | O=C(c1ccc(O)cc1)C1[C@H](c2ccc(Cl)cc2)[C@@H](c2ccccc2)NC12C(=O)Nc1ccccc12 (stereo partly specified) | -47.2% (active) | -3.39% (active) | 12.5% | 9.48% (active) | 9.88% (active) | 43.7% | – | 6.48% (active) | -11.8% (active) | -35% (active)
24 | O=C(c1ccc(O)cc1)C1[C@H](c2ccc(Cl)cc2)[C@@H](c2ccccc2)NC12C(=O)Nc1ccc(Br)cc12 (stereo partly specified) | -52.7% (active) | 3.14% (active) | 5.82% (active) | -19.4% (active) | -8.82% (active) | 22% | – | 2.42% (active) | -5.94% (active) | -37.2% (active)
25 | O=CNc1ccc(-n2cnc3cc(-c4ccc(O)cc4)ccc32)cc1 | 55.9% | 66.1% | 82.4% | 94.7% | 74.9% | 111% | – | 68.6% | 93.3% | 81.6%
26 | COc1ccc2[nH]c(=O)c(CSc3ccccc3Nc3nccc(-c4ccc5c(c4)OCO5)n3)cc2c1 | 67.3% | 68.2% | 79.2% | 103% | 61.1% | 112% | – | 92.3% | 89.4% | 74.3%
27 | O=C(c1ccc(Cl)cc1)C1[C@H](c2ccccc2Cl)[C@@H](c2ccccc2)NC12C(=O)Nc1ccc(Cl)cc12 (stereo partly specified) | -52.8% (active) | 2.23% (active) | -76.4% (active) | -53.8% (active) | -14.4% (active) | 1.4% (active) | – | -28.9% (active) | -40.4% (active) | -82.7% (active)
